# Results taken from PubChem BioAssay AID463212 (Sanford-Burnham Center for Chemical Genomics, 2010).
# About 4,400 (1.3%) of roughly 330,000 compounds were called active.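 Rule for the calls: active = growth inhibition of the mutant yeast at or above 50%; inactive = the rest.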 Only a selection was taken, and actives are over-represented in it overall.
# Assay: growth inhibitors of tim23-1 mutant yeast, primary screen, luminescence, uHTS (AID 463212);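 note: temperature-sensitive mutant grown at 25 °C; plate controls were DMSO-treated mutant yeast for no effect and medium wells lacking yeast for full effect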
# Settings: S. cerevisiae tim23-1 growth, BacTiter-Glo luminescence, 24 h; at 20 µM; stronger effect = higher value
row,Compound,inhibition
1,CCCSC(=S)NC1CCS(=O)(=O)C1 (configuration not stated),8.59% (inactive)
2,Cc1cc(N2CCOCC2)nc2ccc(NC(=S)N3CCN(Cc4ccccc4)CC3)cc12,7.08% (inactive)
3,CC(C)c1ccc(S(=O)(=O)N2CCN(C(C)C(=O)NC3CCCC3)CC2)cc1 (configuration not stated),13.4% (inactive)
4,CCSC1(SCC)N=C(N)C2(C#N)C(c3ccccc3)NC(C)=CC12C#N (configuration not stated),9.77% (inactive)
5,CC(C)(C)c1ccc(C(=O)N2CCN(CCNC(=O)C(=O)Nc3ccc(F)cc3)CC2)cc1,16.2% (inactive)
6,Fc1ccccc1/C=C1\CCCC2=C1Nc1ncnn1C2c1ccccc1F (configuration not stated),34% (inactive)
7,CN(C)NC(=O)c1csnc1-c1c(Cl)cccc1Cl,-15.4% (inactive)
8,COC(C/C=C/C(=O)[C@@H](C)OCc1ccccc1)OC,56.2% (active)
9,COc1cccc(N2C(=O)CN(Cc3ccccc3)C2=S)c1,44.3% (inactive)
10,CC(=O)Nc1cccc(Nc2nc(-c3cccs3)nc3ccccc23)c1,39.4% (inactive)
11,CCOC(=O)c1cc2cc(-c3c(C(=O)OCC)oc4cc(O)cc(O)c4c3=O)ccc2o1,14.3% (inactive)
12,CSCCC(NC(=O)COc1ccccc1)C(=O)N(C)CC(=O)Nc1ccc(C)cc1 (configuration not stated),8.43% (inactive)
13,Cc1[nH]c2ccccc2c1/C=C(/C#N)C(=O)NC(C)C,10.2% (inactive)
14,N/C(Cc1ccc([N+](=O)[O-])cc1)=N\OC(=O)C1CCCCC1,58.8% (active)
15,O=C(Nc1ccc(S(=O)(=O)Nc2ccccn2)cc1)c1ccccc1,-13.7% (inactive)
16,CSc1ccccc1-c1nnc(-c2ccc(Cl)cc2)o1,21.3% (inactive)
17,C(=N\Nc1ccc2ccccc2n1)/c1ccc2c(c1)OCO2,18.7% (inactive)
18,O=S(=O)(c1ccc(SCc2ccc(Br)cc2)nc1)N1CCOCC1,6.55% (inactive)
19,O=C(CC(O)(C(F)(F)F)C(F)(F)F)Nc1ccc(Cl)c(Cl)c1,90.6% (active)
20,Cc1ccc(C(=O)COc2cccc(NC(=O)c3ccco3)c2)cc1,54.5% (active)
21,COc1ccc(S(=O)(=O)N2CCOCC2)cc1NC(=O)Cc1c(F)cccc1Cl,5.42% (inactive)
22,O=C(N/N=C1\CCSC1)c1cc(Cl)ccc1O,7.53% (inactive)
23,O=C(CNc1cccc(S(=O)(=O)N2CCCCC2)c1)Nc1ccccc1F,14.8% (inactive)
24,O=C(NCC(=O)N(CC1CCCO1)C(C(=O)NC1CCCCC1)c1ccccc1)c1ccco1 (configuration not stated),14.7% (inactive)
25,CCOc1cccc(NC(=O)Cn2nc(-c3ccc4c(c3)OCCO4)ccc2=O)c1,-11.4% (inactive)

row,Compound,inhibition
1,CC(C)CNC(=O)CC(c1ccccc1)c1c(O)ccc2ccccc12 (configuration not stated),11.2% (inactive)
2,CC[C@]12c3[nH]c4ccc(OC)cc4c3CCN1C(=O)C(CC(=O)NCCN1CCOCC1)C[C@@H]2C(=O)N1CCN(C(=O)C2CC2)CC1 (some centres not stated),26.2% (inactive)
3,CC(C)(C)c1ccc(CN2C(=O)c3ccccc3S2(=O)=O)cc1,22.3% (inactive)
4,Cc1ccccc1N1CC(C(=O)Nc2ccc3c(c2)OCO3)CC1=O (configuration not stated),2.96% (inactive)
5,COc1ccc(-n2cnc3cc(C(=O)NC4CCCC4)ccc32)cc1,17.7% (inactive)
6,N#C/C(=C\c1ccccc1C(F)(F)F)C(=O)Nc1ccccc1F,71.2% (active)
7,O=[N+]([O-])c1ccc2nc(-c3ccccn3)[nH]c2c1,46.5% (inactive)
8,S=C(Nc1ccc(Br)cc1Cl)N1CCC2(CC1)OCCO2,20.7% (inactive)
9,CC1CN(C(=O)c2ccc([N+](=O)[O-])s2)CC(C)O1 (configuration not stated),13.9% (inactive)
10,O=C1NC(c2ccccc2)Oc2ccccc21 (configuration not stated),22.9% (inactive)
11,O=C(COc1ccc([N+](=O)[O-])cc1Cl)Nn1cnnc1,6.97% (inactive)
12,CC(=O)O[C@H]1CC[C@@]2(C)[C@@H](CC[C@@H]3[C@@H]2CC[C@]2(C)[C@@H](C(C)(C)O)C[C@@H]32)C1,28.2% (inactive)
13,COC(=O)NNC1=CC(=O)CC(C)(C)C1,-3.94% (inactive)
14,CC1CCCCC1NC(=O)CCS(=O)(=O)c1cccc2nonc12 (configuration not stated),4.3% (inactive)
15,CC1CCN(C(=S)c2cccc([N+](=O)[O-])c2)CC1,21.4% (inactive)
16,CSCC[C@H](NC(=O)N1CCn2c1nc1ccccc12)C(=O)NCc1ccc2c(c1)OCO2,-0.587% (inactive)
17,Cc1cccc(Oc2c([N+](=O)[O-])c(=O)n(C)c3ccccc23)c1,56% (active)
18,Cc1cc(C(C)(C)C)cc(C)c1N,9.69% (inactive)
19,Cc1[nH][nH]c(=O)c1C(c1ccc(-c2ccc(Cl)cc2)o1)c1c(C)[nH][nH]c1=O,84.6% (active)
20,COc1ccc(C(=O)Nc2ccccc2C(=O)N2CCN(c3ccccc3)CC2)cc1,35.2% (inactive)
21,OCCN1CCN(c2nnc(-c3ccccc3)c3ccccc23)CC1,-13.1% (inactive)
22,CCOc1ccccc1NC(=O)c1cc(S(=O)(=O)N2CCC3(CC2)OCCO3)ccc1F,24.5% (inactive)
23,COc1ccc(NC(=O)/C(Cl)=C(/Cl)S(=O)Cc2ccc(C)cc2)cn1 (configuration not stated),67% (active)
24,Cc1cccc(-c2nc3ccccc3c(=O)n2NC(=O)Cc2ccc(Cl)cc2)c1,23.4% (inactive)
25,Cc1ccc(S(=O)(=O)N[C@@H](Cc2ccccc2)C(=O)N2CCC(C(=O)N[C@H](C(=O)O)C(C)O)CC2)cc1 (some centres not stated),0.987% (inactive)

row,Compound,inhibition
1,COc1ccc(CCNC(=O)c2cnc(Cl)c(Cl)c2)cc1,1.06% (inactive)
2,CC(C)(C)NC(=O)CSc1nnc(NC(=O)CCc2ccccc2)s1,8.92% (inactive)
3,CC(CC(=O)N1CCN(S(=O)(=O)c2ccccc2)CC1)n1cncn1 (configuration not stated),7.53% (inactive)
4,Cc1cc(C)nc(S/C=C/C(=O)c2ccccc2)n1,83.3% (active)
5,Cc1cccc(NC(=O)Cn2cc(C(=O)c3ccco3)c3ccccc32)c1,7.71% (inactive)
6,Cc1cccc(C)c1NC(=O)C(c1ccccc1)N1CC(=O)Nc2ccccc21 (configuration not stated),21.3% (inactive)
7,Cc1cc(=O)cc(C)[nH]1,9.7% (inactive)
8,CN(C)C(=O)c1cc(Br)ccc1Cl,-8.05% (inactive)
9,O=C(COC(=O)C1CCCO1)Nc1nc(-c2ccc(F)cc2)cs1 (configuration not stated),11.2% (inactive)
10,c1ccc(-c2nnc3n2NC(c2ccc4c(c2)OCO4)S3)cc1 (configuration not stated),57.2% (active)
11,O=C(NCc1ccc2c(c1)OCO2)c1sccc1Br,11% (inactive)
12,CC(C)CCNC(=O)c1ccc2c(Cl)c3c(nc2c1)CCC3,43.3% (inactive)
13,CCc1ccc2c(c1)C1(NN=C(c3ccccc3)S1)C(=O)N2 (configuration not stated),52.6% (active)
14,Cc1[nH]n(C)c(=O)c1N=Nc1ccc(S(C)(=O)=O)cc1,11.7% (inactive)
15,CN1C(=O)/C(=N/OC(=O)c2ccccc2Br)c2ccccc21,56.2% (active)
16,O=Cc1cn(-c2ccccc2)nc1-c1ccccn1,58.8% (active)
17,COc1cccc2c1CCC(NC(C)=O)C2=O (configuration not stated),0.522% (inactive)
18,CCCc1cc(=O)[nH]c(SCC(=O)N2C(C)CCCC2C)n1 (configuration not stated),0.431% (inactive)
19,Oc1ccc(Br)cc1/C=N/Nc1ccccn1,68% (active)
20,COc1ccc(/C=C(\C#N)C(=O)ONC2=NCCCCC2)cc1,68.2% (active)
21,CCC(=O)N1CCC(C(N)=O)(N2CCCCC2)CC1,-3.89% (inactive)
22,O=C(NCc1nnc(SCC(=O)N2CCCc3ccccc32)o1)c1ccccc1F,19.1% (inactive)
23,CSc1nccc(NC(=O)c2ccc(C(C)(C)C)cc2)n1,42.9% (inactive)
24,O=C(COc1ccc(F)cc1Br)NCC1COc2ccccc2O1 (configuration not stated),25% (inactive)
25,Clc1ccc(Cc2nnc(-c3cccs3)o2)cc1,15% (inactive)

row,Compound,inhibition
1,O=C(CSc1cccc2cccnc12)N/N=C/c1cccnc1,52.9% (active)
2,CCN(CC(=O)Nc1cc(Cl)ccc1C)C(=O)CSCc1ccccc1,18.4% (inactive)
3,CCCCCCc1cc2cc(-c3nnc(-c4ccccc4)o3)c(=O)oc2cc1O,7.67% (inactive)
4,CC(OC(=O)CCCc1c[nH]c2ccccc12)C(=O)Nc1ccc(S(N)(=O)=O)cc1 (configuration not stated),11.1% (inactive)
5,O=C(N/N=C\c1ccc(-c2ccc(Cl)c(Cl)c2)o1)C(=O)N1CCCC1,-5.25% (inactive)
6,CN(C)c1ccc(N/C=C/C(=O)C(F)(F)F)cc1,6.08% (inactive)
7,CCOC(=O)N/N=C/c1cccnc1,4.17% (inactive)
8,CN(C)Cc1ccccc1C1(O)c2ccccc2CSc2ccccc21 (configuration not stated),34.6% (inactive)
9,O=C(/C(=C/c1cccc(Cl)c1)c1nc2ccccc2[nH]1)c1ccccc1,44.9% (inactive)
10,Oc1cccc(/C=N/Nc2ccc(Cl)nn2)c1O,24.4% (inactive)
11,CC(C)Cn1c(N)c(C(=O)NCc2cccs2)c2nc3ccccc3nc21,59.9% (active)
12,Cc1ccc(C(=O)NCC(=O)NCc2cc(=O)n(C)c(=O)n2C)cc1,16.1% (inactive)
13,O=C(NCCCN1CCOCC1)c1cc(-c2cccc(O)c2)on1,-0.573% (inactive)
14,CCOC(=O)N1CCN(C(=O)c2ccc3nc4cc(Cl)ccc4c(=O)n3c2)CC1,10.4% (inactive)
15,CC(=O)N1c2ccc(S(=O)(=O)N3CCCC(C(=O)Nc4cccc(F)c4)C3)cc2CC1C (configuration not stated),19.4% (inactive)
16,CCN(C(=O)CSc1nnnn1-c1ccccc1OC)C1CCS(=O)(=O)C1 (configuration not stated),-2.5% (inactive)
17,O=C(Nc1cccc(-c2nc3ncccc3o2)c1)c1ccco1,4.7% (inactive)
18,N/C(=N\OC(=O)CCCC(=O)O)c1ncc(C(F)(F)F)cc1Cl,9.72% (inactive)
19,Cc1ccc(N=Cc2c(O)cc(C)oc2=O)c(C)c1,96.2% (active)
20,CCc1noc(C)c1C(=O)N1CCCC(N2CCN(c3ccc(F)cc3)CC2)C1 (configuration not stated),-9.74% (inactive)
21,Cc1ccc(-c2csc(NCCc3nc4cc(Cl)c(Cl)cc4n3CCOCCO)n2)cc1,25.4% (inactive)
22,CC1(c2ccccc2)CC(C)(C)N(C(=O)c2cc([N+](=O)[O-])cc([N+](=O)[O-])c2)c2ccccc21 (configuration not stated),4.81% (inactive)
